# Tb PYK inh – blocks Trypanosoma brucei pyruvate kinase. Q57TT1. TbPYK enzyme, Kinase-Glo Plus ATP luminescence, 45 min. Potency, µM (titrated, usually from 76.8 µM), for inactives: at the top dose activity, negative = inhibition, hits mostly inhibitors. actives 0.12% (n = 410,000); also: potency is read from the fitted curve at half-maximal effect; % is scaled to controls: 0 for no effect and ±100 for the full control effect; nearly all actives have a fitted effect of over 50% in size
#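 TbPYK + substrate in 50 mM TEA pH 7.2, 100 mM KCl, 10 mM MgCl2, 0.05% BSA, 0.01% Tween-20; cpd pinned; ADP 130 uM final; 45 min RT; Kinase-Glo Plus 10 min; luminescence endpoint.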
# LmPK inh – inhibitors of Leishmania mexicana pyruvate kinase | Q27686 | actives 0.37% (n = 290,000) | purified LmPK, Kinase-Glo ATP luminescence, 1 h | Potency, µM (titrated, usually from 57.5 µM), inactives show top-dose activity change, negative = inhibition, most hits filed as inhibitors; also: potency is read from the fitted curve at half-maximal effect; % is scaled to controls: 0 for no effect and ±100 for the full control effect
# Target sequence (Q27686 whole entry, looked up): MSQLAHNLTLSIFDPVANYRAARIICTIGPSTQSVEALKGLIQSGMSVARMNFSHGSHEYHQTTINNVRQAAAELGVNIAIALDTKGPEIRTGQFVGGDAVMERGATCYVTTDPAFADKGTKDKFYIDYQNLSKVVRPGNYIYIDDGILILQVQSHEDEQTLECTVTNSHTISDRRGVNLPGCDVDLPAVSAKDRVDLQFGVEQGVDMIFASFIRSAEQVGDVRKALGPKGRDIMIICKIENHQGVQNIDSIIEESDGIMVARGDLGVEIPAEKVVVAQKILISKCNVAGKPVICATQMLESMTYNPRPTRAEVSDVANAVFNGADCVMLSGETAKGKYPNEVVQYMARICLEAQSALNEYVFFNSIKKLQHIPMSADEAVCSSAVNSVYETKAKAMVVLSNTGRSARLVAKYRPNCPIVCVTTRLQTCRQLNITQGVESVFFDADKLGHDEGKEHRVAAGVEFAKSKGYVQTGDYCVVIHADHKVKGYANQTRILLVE
#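 Pyruvate kinase activity monitored as ATP production (luciferase luminescence). Conditions: 0.1 nM enzyme, 0.5 mM PEP, 0.1 mM ADP, 1 h, RT; normalized against uninhibited and no-enzyme wells.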
# Shiga inhibitor – inhibitors of Shiga toxin in Vero cells; Vero cells, Shiga toxin protein synthesis inhibition reporter; inhibition, % at 38.7 µM; actives 9.2% (n = 290,000); in the data active = inhibition mostly above about 28%, no sharp cut-off; inactive = mostly below about 43%; also: 0% is about no effect
# Giardia FBPA inh – blocks Giardia fructose-bisphosphate aldolase activity; purified Giardia FBPA; Potency, µM (doses to about 59.6 µM), without a hit: top-dose activity, negative = inhibition, hits mostly inhibitors; actives 0.71% (n = 290,000); also: potency is read from the fitted curve at half-maximal effect; % is scaled to controls: 0 for no effect and ±100 for the full control effect; nearly all actives have a fitted effect of over 55% in size
#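 Giardia FBPA (40 nM reagent) was preincubated 10 min at RT with compound (up to 57.5 uM final), then substrate plus GAPDH/TPI/NAD/arsenate coupling system with diaphorase/resazurin was added; resorufin fluorescence (525/598 nm) was read after 20 min.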
# Sm TGR inh – S. mansoni TGR enzyme inhibition; Q962Y6; purified TGR, DTNB reduction, TNB absorbance 405 nm; Potency, µM (top dose mostly 114 µM), inactives show top-dose activity change, negative = inhibition, most hits filed as inhibitors; actives 3% (n = 360,000); also: potency is read from the fitted curve at half-maximal effect; % is scaled to controls: 0 for no effect and ±100 for the full control effect; nearly all actives have a fitted effect of over 60% in size
#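 First, TGR (20 nM dispensed) and NADPH were mixed with compound. Second, a 15 min room-temperature incubation followed. Third, further NADPH and then DTNB were added to start the reaction. Finally, TNB absorbance was monitored kinetically.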
# CHX counter – counter-screen for Shiga toxin inhibitors: cycloheximide protein synthesis inhibition. cell reporter, cycloheximide protein synthesis inhibition counterscreen. max response, %. actives 12% (n = 300,000). AID 2314; in the data active = max response mostly above about 13%, no sharp cut-off; inactive = mostly below about 14%; also: read at 38.3 µM for the half of the compounds with a filed dose; 0% is about no effect
# An asterisk follows results filed as active; ? = inconclusive; . = no result shown; + = active, no number; [ ] = remark or other dose. This is one part of a sample in which hits are shown more often than they occur. Unless noted, calls follow the shape of the dose curve; as a rule, active = well fitted curve in the direction sought with a large enough effect; inconclusive = small, poorly fitted or top-dose-only effect, or another doubt; inactive = no such curve, though single readings can be large; an effect the other way counts as inactive or inconclusive.
SMILES,Tb PYK inh,LmPK inh,Shiga inhibitor,Giardia FBPA inh,Sm TGR inh,CHX counter
O=C(O)CCn1c(=O)sc2ccccc21,4.1%,-5.1%,-9.4,-6.1%[12.9 µM],19.6%,7.2
O=C(CSc1nnc(-c2ccco2)o1)c1ccc[nH]1,1.3%,-2.1%,110.3*,-16.9%,28.2µM*,50.1*
CN(CC(=O)Nc1ccc(Cl)c(Cl)c1)Cc1nnc(-c2ccc(F)cc2)o1,1.6%,0.4%,14.0,1.4%,0.0%,19.0
O=C1CS/C(=N/N=C/c2ccccc2)N1Cc1ccco1,4.9%,-0.5%,44.5*,-0.5%,39.8µM*,25.1*
O=C(COc1ccc(F)cc1Br)N1CCc2ccccc21,-1.2%,0.8%,46.9*,-6.4%,-3.4%,41.6*
COc1ccccc1C/C(N)=N/OC(=O)c1ccc(C)c([N+](=O)[O-])c1,-3.4%,-2.8%,5.4,-0.4%,15.6%,-3.7
COc1ccc(C(=O)c2cnc(/N=C/N(C)C)s2)cc1,-4.3%,4.6%,+,1.5%,11.7%,41.8*
CC1(C)Cc2c(cnn2-c2ccc(F)cc2)C(NC(=O)c2cnccn2)C1 (stereo not drawn),0.5%,.,.,.,.,.
CCc1ccc(C(=O)c2cn(CC(=O)Nc3ccc(C)c(C)c3)c3ccccc3c2=O)cc1,2.5%,.,.,.,-14.2%,.
CCC(C)c1ccc(NC(=O)N2CCN(C(=O)C3CCCO3)CC2)cc1 (stereo not drawn),1.7%,-2.1%,-3.0,-16.6%,-0.2%,1.4
CCc1nc(OCCN(C)C)c2oc3ccccc3c2n1,-0.3%,-9.9%,29.3,3.6%,-6.1%,25.8*
COc1ccc(C2=NC3(CCCCCC3)N(CC(=O)Nc3cccc(Cl)c3)C2=O)cc1,4.0%,.,.,.,-1.0%,.
CCCCn1c(O)c(C(C)=NCCN2CCCCC2)c(=O)[nH]c1=O,1.4%,-5.2%,-15.0,-1.2%,?,-2.3
Clc1ccccc1/C=N/NC1=Nc2cccc3cccc1c23,2.0%,-5.5%,65.8*,-3.0%,-2.1%,31.5*
O=C(c1ccco1)N1N=C(c2ccccc2)CC1c1ccc2nccnc2c1 (stereo not drawn),-17.0%,-0.4%,30.6,-6.0%,?,16.3*
CCNc1oc(COc2ccccc2F)nc1C#N,1.6%,0.4%,106.6*,0.2%,56.2µM*,25.7*
CCCCC/C=C\C/C=C\C/C=C\CCCCC(=O)O,5.7%,.,.,4.0%,28.2µM*,.
O=C(Nc1nnc(C2CC2)s1)c1ccc(Cl)nc1,-0.5%,.,.,.,-5.4%,.
O=C(O)c1ccc(CNC(=O)c2ccc3c(c2)OCCO3)cc1,-2.2%,0.7%,-4.0,6.3%,3.8%,-3.3
CCOc1ccc(-c2nc(-c3ccccc3C)no2)cc1,.,?,95.9*,-1.2%,-2.0%,67.8*
Cc1ccc(-c2nc(CN(CC3CCC3)CC3CCCO3)c(C)o2)s1 (stereo not drawn),0.9%,2.9%,8.7,-1.6%,56.2µM*,-3.5
O=C(Nc1ccc(-c2nc3ccccc3[nH]2)cc1)c1ccco1,-12.7%,?,108.9*,-9.0%,?,42.7*
O=C(c1cccc(Cl)c1)N(Cc1cccc(F)c1)C1CCS(=O)(=O)C1 (stereo not drawn),-2.5%,.,.,.,50.1%,.
COCCn1c(C)cc(C(=O)CSc2nc(C)c(C)c(C)n2)c1C,-23.7%,11.3%,24.3,-17.0%,-16.9%,11.2
Cc1ccccc1CCNC(=O)c1ccc2c(c1)nc1n2CCCCC1,6.5%,.,.,.,5.2%,.
SMILES,Tb PYK inh,LmPK inh,Shiga inhibitor,Giardia FBPA inh,Sm TGR inh,CHX counter
Nn1c(SCc2cn3ccccc3n2)nnc1-c1ccncc1,2.7%,6.0%,-10.7,-13.0%,-6.8%,2.2
O=C(O)/C=C\C(=O)Nc1cccc(C(=O)Nc2cccc(O)c2)c1,0.6%,7.9%,76.5*,14.1%,0.5%,28.1*
CCCCN1CC(O)=C(c2nc3ccccc3s2)C1=N,3.0%,4.4%,43.8,0.1%,4.3%,25.4*
COc1cc2c(cc1OC)C(c1ccccc1)N(C(=O)c1ccco1)CC2 (stereo not drawn),-5.9%,9.4%,37.8,-0.8%,-23.8%,11.3
CC(/C=C/c1ccc(O)cc1)=NNc1ccccc1,5.3%,.,.,.,.,.
COc1ccc(-n2nc(C(=O)Nc3ccc(Br)cc3C)c3c4ccccc4n(C)c3c2=O)cc1,-6.9%,.,.,.,-5.0%,.
COc1ccc(C2=COc3ccccc3C(=O)N2)cc1,-4.7%,7.5%,55.6*,8.8%,6.8%,21.1*
CC(C)CN(CC(C)C)c1ccc(C=C2C(=O)NC(=S)NC2=O)cc1[N+](=O)[O-],-25.5%,15.0%,12.0,?,1.12µM*,-5.8
CC(OC(=O)c1cc(=O)[nH]c2ccccc12)C(=O)N1C(C)CCCC1C (stereo not drawn),1.4%,.,.,.,0.5%,.
COc1c(-c2coc3cc4c(cc3c2=O)CC(O)C(C)(C)O4)ccc2c1C=CC(C)(C)O2 (stereo not drawn),.,.,.,-13.6%,.,.
Cc1cc(C)cc(-n2nnc(-c3nc(-c4ccccc4F)no3)c2C)c1,-1.9%,.,.,.,9.6%,.
CCCC1CCC(C2=N/C(=C\c3ccc(OC)c(OC)c3)C(=O)O2)CC1 (stereo not drawn),3.5%,2.8%,-8.5,-0.2%,-7.1%,-5.8
Nc1ccc(CSc2ccc(Cl)cc2)cc1,5.0%,0.1%,58.6*,-5.9%,0.7%,23.8*
COc1ccc(-c2nc(CSCC(=O)NCc3ccco3)c(C)o2)cc1,2.8%,7.6%,15.7,-1.2%,44.7µM*,7.2
Cc1ncc(CN2CCCC(C(=O)Nc3ccc(-c4cscn4)cc3)C2)cn1 (stereo not drawn),7.1%,-2.3%,1.2,.,-22.2%,5.6
Cc1ccc(C)n1-c1ccc(N(C)C)cc1,-9.2%,-11.0%,16.4,?,31.6µM*,17.1
COc1ccccc1CNC(=O)c1cc2c(=O)oc3ccc(C)cc3c2s1,-1.6%,.,.,.,-4.6%,.
Cc1ccc(S(=O)(=O)Nc2ccc(=O)n(Cc3ccc(Cl)c(Cl)c3)c2)cc1,-0.6%,-0.2%,-10.7,?,39.8µM*,-0.3
COc1cc(CN2CCc3ccccc3C2)ccc1O,-6.3%,-1.1%,54.2*,?,20µM*,29.9*
O=C(c1ccccc1-n1cccn1)N1CCc2c([nH]c3ccccc23)C1c1ccccn1 (stereo not drawn),-1.1%,2.4%,16.8,-0.5%,-1.6%,11.4*
COc1ccc2c(c1)O[C@H](c1ccc3c(c1)OCO3)[C@@H](OC(=O)Nc1ccc(C)c(Br)c1)C2=O,.,.,.,0.7%,.,.
C/C(=N\Nc1nc2ccccc2[nH]1)c1ccc2c(c1)OCO2,-8.1%,6.9%,65.0*,-10.1%,9.7%,35.5*
COc1ccc(S(=O)(=O)n2nc(OC(=O)c3ccco3)cc2N)cc1,-1.2%,-1.2%,9.2,3.4%,22.4µM*,-0.9
